Read-out in experiment [1]: Tissue Factor, F3 (gene 2152)
Nature of the experiment: BSK_CASM3C_TissueFactor: BioMAP Diversity Plus: CASM3C Assay for Tissue Factor Biomarker Activity (AID 2283052).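 Also: cell surface tissue factor protein level read by ELISA.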 The note with it: primary human coronary artery smooth muscle cells; actives raise or lower the signal.

Read-out in experiment [2]: Interferon-gamma inducible Protein 10 (IP10), CXCL10 (gene 3627)
The experiment in a line: BSK_hDFCGF_IP10: BioMAP Diversity Plus: hDFCGF Assay for Interferon-gamma inducible Protein 10 (IP10) Biomarker Activity (AID 2283053). The note with it: primary human foreskin fibroblasts; actives raise or lower the signal. Summed up: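 Primary human foreskin fibroblasts exposed to chemicals for 24 h. IP-10 measured by ELISA; changes fitted bidirectionally against DMSO baseline.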

Read-out in experiment [3]: Urokinase-type plasminogen activator receptor (uPAR), PLAUR (gene 5329)
Nature of the experiment: BSK_CASM3C_uPAR: BioMAP Diversity Plus: CASM3C Assay for Urokinase-type plasminogen activator receptor (uPAR) Biomarker Activity (AID 2283054).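 Also: cell-surface uPAR protein level quantified by ELISA.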 To be noted: primary human coronary artery smooth muscle cells; actives raise or lower the signal.

Read-out in experiment [4]: Vascular cell adhesion molecule 1 (VCAM1), VCAM1 (gene 7412)
Nature of the experiment: BSK_CASM3C_VCAM1: BioMAP Diversity Plus: CASM3C Assay for Vascular cell adhesion molecule 1 (VCAM1) Biomarker Activity (AID 2283055).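 Also: VCAM-1 protein level quantified by ELISA on the cells.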 The note with it: primary human coronary artery smooth muscle cells; actives raise or lower the signal.

Read-out in experiment [5]: Collagen III, COL3A1 (gene 1281)
Nature of the experiment: BSK_hDFCGF_CollagenIII: BioMAP Diversity Plus: hDFCGF Assay for Collagen III Biomarker Activity (AID 2283056). To be noted: primary human foreskin fibroblasts; actives raise or lower the signal. The procedure, abridged:
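hDFCGF primary human dermal fibroblasts; 24 h chemical exposure; collagen III by ELISA; bidirectional curve fit vs DMSO baseline (gain or loss of signal).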

Read-out in experiment [6]: Epidermal growth factor receptor (EGFR), EGFR (gene 1956)
Nature of the experiment: BSK_hDFCGF_EGFR: BioMAP Diversity Plus: hDFCGF Assay for Epidermal growth factor receptor (EGFR) Biomarker Activity (AID 2283057). To be noted: primary human foreskin fibroblasts; actives raise or lower the signal. The procedure, abridged:
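Primary human foreskin fibroblasts (hDFCGF system), sampled 24 h after dosing; EGFR quantified by ELISA. Bidirectional fit relative to DMSO baseline; SRB total-protein staining in parallel cultures for cytotoxicity.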

Read-out in experiment [7]: Interleukin-8 (IL8), CXCL8 (gene 3576)
The experiment in a line: BSK_hDFCGF_IL8: BioMAP Diversity Plus: hDFCGF Assay for Interleukin-8 (IL8) Biomarker Activity (AID 2283058). The note with it: primary human foreskin fibroblasts; actives raise or lower the signal. The procedure, abridged: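 ELISA read-out of IL-8 from primary human foreskin fibroblast cultures taken 24 h after dosing; values are bidirectional fits relative to DMSO vehicle.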

A short description of experiment [8]: BSK_hDFCGF_Proliferation: Cell Proliferation Assessment in the BioMAP Diversity Plus: hDFCGF Assay (AID 2283059).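 Also: curves fitted for both rise and fall of signal versus DMSO baseline.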 To be noted: primary human foreskin fibroblasts. Summed up:
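Sub-confluent human foreskin fibroblast cultures receive test chemical […]. Relative cell number is quantified by sulforhodamine B staining (0.1%, after 10% TCA fixation) at 560 nm, with bidirectional fitting referenced to DMSO.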

Read-out in experiment [9]: Macrophage colony-stimulating factor (MCSF), CSF1 (gene 1435)
Nature of the experiment: BSK_hDFCGF_MCSF: BioMAP Diversity Plus: hDFCGF Assay for Macrophage colony-stimulating factor (MCSF) Biomarker Activity (AID 2283060). To be noted: primary human foreskin fibroblasts; actives raise or lower the signal. The procedure, abridged: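 ELISA read-out of M-CSF in human dermal foreskin fibroblast cultures, 24 h after chemical dosing; gain or loss of signal fitted bidirectionally relative to DMSO baseline.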

The nature of experiment [10]: BSK_hDFCGF_SRB: Viability Assessment in the BioMAP Diversity Plus: hDFCGF Assay (AID 2283061).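 Also: cells exposed to compound for 24 h before the read.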 The note with it: primary human foreskin fibroblasts. Summed up:
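Primary human foreskin fibroblasts; 24 h post-dose; fixed 10% TCA, stained 0.1% SRB, A560 read; total protein as overt cytotoxicity measure; curves fit bidirectionally vs DMSO control.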

Read-out in experiment [11]: TIMP metallopeptidase inhibitor 1 (TIMP1), TIMP1 (gene 7076)
Nature of the experiment: BSK_hDFCGF_TIMP1: BioMAP Diversity Plus: hDFCGF Assay for TIMP metallopeptidase inhibitor 1 (TIMP1) Biomarker Activity (AID 2283062). The note with it: primary human foreskin fibroblasts; actives raise or lower the signal. The procedure, abridged:
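ELISA readout of TIMP-1 from human dermal foreskin fibroblast cultures 24 h post-dosing. Curves were fitted in both directions against DMSO baseline, with SRB total-protein staining in parallel cultures as a cytotoxicity check.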

Read-out in experiment [12]: Monokine induced gamma interferon (MIG), CXCL9 (gene 4283)
Nature of the experiment: BSK_hDFCGF_MIG: BioMAP Diversity Plus: hDFCGF Assay for Monokine induced gamma interferon (MIG) Biomarker Activity (AID 2283063). The note with it: primary human foreskin fibroblasts; actives raise or lower the signal. The procedure, abridged:
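Fibroblasts (human foreskin, primary) dosed, 24 h, MIG by ELISA; fit bidirectional vs DMSO.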

Read-out in experiment [13]: Matrix Metallopeptidase 1 (MMP1), MMP1 (gene 4312)
Nature of the experiment: BSK_hDFCGF_MMP1: BioMAP Diversity Plus: hDFCGF Assay for Matrix Metallopeptidase 1 (MMP1) Biomarker Activity (AID 2283064). To be noted: primary human foreskin fibroblasts; actives raise or lower the signal. Summed up:
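Primary human foreskin fibroblasts in the hDFCGF system were dosed with test chemical, and MMP1 was measured by ELISA 24 h later. Values come from bidirectional curve fitting against the DMSO baseline.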

Read-out in experiment [14]: Vascular cell adhesion molecule 1 (VCAM1), VCAM1 (gene 7412)
Nature of the experiment: BSK_hDFCGF_VCAM1: BioMAP Diversity Plus: hDFCGF Assay for Vascular cell adhesion molecule 1 (VCAM1) Biomarker Activity (AID 2283065). The note with it: primary human foreskin fibroblasts; actives raise or lower the signal. The procedure, abridged:
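ELISA read-out of VCAM-1 on human skin fibroblasts, 24 h post-dose; gain or loss of signal fitted bidirectionally against DMSO baseline.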

Read-out in experiment [15]: Plasminogen activator inhibitor-1 (PAI1), SERPINE1 (gene 5054)
Nature of the experiment: BSK_hDFCGF_PAI1: BioMAP Diversity Plus: hDFCGF Assay for Plasminogen activator inhibitor-1 (PAI1) Biomarker Activity (AID 2283066). To be noted: primary human foreskin fibroblasts; actives raise or lower the signal. Summed up:
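Human foreskin fibroblast primary cells, 24 h chemical exposure; PAI-1 measured by ELISA. Bidirectional fitting relative to DMSO; parallel cultures stained with SRB for total protein to flag overt cytotoxicity.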

Read-out in experiment [16]: Intercellular Adhesion Molecule 1 (ICAM1), ICAM1 (gene 3383)
The experiment in a line: BSK_KF3CT_ICAM1: BioMAP Diversity Plus: KF3CT Assay for Intercellular Adhesion Molecule 1 (ICAM1) Biomarker Activity (AID 2283067). The note with it: primary human keratinocytes with fibroblasts; actives raise or lower the signal. Summed up: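 ELISA readout of ICAM-1; KF3CT human skin co-culture (keratinocytes + foreskin fibroblasts), 24 h post-dose; gain/loss fit vs DMSO baseline.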

Read-out in experiment [17]: Interferon-gamma inducible Protein 10 (IP10), CXCL10 (gene 3627)
Nature of the experiment: BSK_KF3CT_IP10: BioMAP Diversity Plus: KF3CT Assay for Interferon-gamma inducible Protein 10 (IP10) Biomarker Activity (AID 2283068). To be noted: primary human keratinocytes with fibroblasts; actives raise or lower the signal. The procedure, abridged: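 ELISA read-out of IP-10 after 24 h chemical dosing of human skin primary co-culture (keratinocytes, foreskin fibroblasts). Gain or loss of signal relative to DMSO, bidirectional curve fit.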

Experiment [18] can be described thus: BSK_KF3CT_SRB: Viability Assessment in the BioMAP Diversity Plus: KF3CT Assay (AID 2283069).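 Also: total protein by sulforhodamine B staining as a cytotoxicity measure; read 24 h after compound addition.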 To be noted: primary human keratinocytes with fibroblasts. Summed up:
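Human primary keratinocyte plus foreskin fibroblast co-culture exposed to chemicals for 24 h. Total protein measured by 0.1% sulforhodamine B staining after 10% TCA fixation, read at 560 nm; bidirectional fitting versus DMSO baseline.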

Read-out in experiment [19]: Interleukin-1 alpha (IL1a), IL1A (gene 3552)
Nature of the experiment: BSK_KF3CT_IL1a: BioMAP Diversity Plus: KF3CT Assay for Interleukin-1 alpha (IL1a) Biomarker Activity (AID 2283070). To be noted: primary human keratinocytes with fibroblasts; actives raise or lower the signal. Summed up:
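Human keratinocyte plus foreskin fibroblast primary co-culture, sampled 24 h after chemical dosing. IL-1a measured by ELISA; responses fitted bidirectionally against DMSO baseline (negative control), so gain or loss of signal both count.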

Read-out in experiment [20]: TIMP metallopeptidase inhibitor 2 (TIMP2), TIMP2 (gene 7077)
Nature of the experiment: BSK_KF3CT_TIMP2: BioMAP Diversity Plus: KF3CT Assay for TIMP metallopeptidase inhibitor 2 (TIMP2) Biomarker Activity (AID 2283071). The note with it: primary human keratinocytes with fibroblasts; actives raise or lower the signal. The procedure, abridged: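 Co-culture of human primary keratinocytes and foreskin fibroblasts, measured 24 h after chemical dosing. TIMP-2 quantified by ELISA and fitted in both directions relative to DMSO. Cytotoxicity checked in parallel cultures by SRB total-protein staining.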

The text below walks through data of PubChem BioAssay (EPA / NIEHS).

Activity calls are given as the source filed them. The calls were made as follows: active = hit-call score of the fitted dose curve at least 0.9, where 1 is the maximum; inactive = score below 0.9.

By AC50 is commonly meant the midpoint of the concentration-response curve, whichever way the signal moves.

As for `C[C@]12CC[C@@H]3c4ccc(O)cc4C[C@@H](CCCCCCCCCS(=O)CCCC(F)(F)C(F)(F)F)[C@H]3[C@@H]1CC[C@@H]2O` (some centres not stated), the result in [1], in [2], in experiment [3], in experiment [4], in experiment [5] and in experiment [6] was inactive. Moreover, the result in [7], in [9], in experiment [10], in [11], in experiment [12] and in experiment [13] was inactive. The outcome in [14], in experiment [16], in experiment [17], in experiment [18] and in [19] was inactive. The AC50 in experiment [8] was 4.75 µM (active); in experiment [15], 1.64 µM (active).

For `CCOC(=O)C(C)Oc1ccc(Oc2nc3ccc(Cl)cc3o2)cc1` (configuration not stated), the result in experiment [1], in experiment [2], in experiment [3], in [4], in experiment [5] and in experiment [6] was inactive. In addition, the result in [7], in [9], in experiment [10], in [11], in experiment [12] and in [14] was inactive. The result in experiment [15], in [16], in [17], in [18], in experiment [19] and in experiment [20] was inactive. Moreover, the AC50 is 13.2 µM (active) in experiment [8] and 20 µM (active) in experiment [13].

As for `S=C([S-])NCCNC(=S)[S-].[Mn+2]`, the outcome in [1], in experiment [3], in experiment [4], in experiment [7], in experiment [10] and in experiment [11] was inactive. Moreover, the result in experiment [18], in experiment [19] and in experiment [20] was inactive. Also, the AC50 is 30.7 µM (active) in [2]; 29.1 µM (active) in experiment [5]; 0.149 µM (active) in experiment [6]; 8.5 µM (active) in experiment [8]; 25.8 µM (active) in experiment [9]; 32.4 µM (active) in experiment [12]. Also, the AC50 was 4.73 µM (active) in experiment [13], 16.4 µM (active) in experiment [15] and 27.4 µM (active) in experiment [17].

With `CCOC(=O)[C@H](C)Oc1ccc(Oc2nc3ccc(Cl)cc3o2)cc1`, the outcome in experiment [1], in experiment [2], in experiment [3], in experiment [4], in [6] and in experiment [7] was inactive. The outcome in [9], in experiment [11], in experiment [12], in experiment [13], in [14] and in experiment [15] was inactive. Also, the outcome in experiment [16], in [18], in [19] and in experiment [20] was inactive. In addition, the AC50 in experiment [5] is 3.97 µM (active); in [8], 24.9 µM (active); in experiment [10], 0.508 µM (active); in [17] it was 25.3 µM (active).

Take `CCCCC(CC)CN1C(=O)C2C3C=CC(C3)C2C1=O` (configuration not stated): the outcome in experiment [1], in [3], in experiment [4], in [6], in [7] and in experiment [10] was inactive. Moreover, the result in [11], in experiment [12], in experiment [14], in [15], in [16] and in experiment [18] was inactive. In addition, the result in experiment [19] and in [20] was inactive. Further, the AC50 is 3.97 µM (active) in [2]; 30 µM (active) in experiment [5]; 29.6 µM (active) in experiment [8]; 20 µM (active) in [9]; 16 µM (active) in experiment [13]; 20 µM (active) in experiment [17].

For the compound `COC(=O)c1ccc(CNS(C)(=O)=O)cc1S(=O)(=O)NC(=O)Nc1nc(OC)cc(OC)n1`, the outcome in experiment [1], in experiment [2], in [3], in experiment [4], in [5] and in experiment [6] was inactive. Further, the result in experiment [7], in experiment [8], in experiment [9], in [10], in [11] and in experiment [12] was inactive. The result in experiment [13], in experiment [14], in experiment [15], in experiment [16], in experiment [17] and in experiment [18] was inactive. Moreover, the result in experiment [19] and in experiment [20] was inactive.
